The text below walks through data of PubChem BioAssay (NCATS).

For assay [1], the target named is Cytochrome P450 3A4 (Homo sapiens) (UniProt P08684). Description: qHTS Assay for Inhibitors and Substrates of Cytochrome P450 3A4 (AID 884). Note: nearly all actives have a fitted effect of over 50% in size. Note: potency is the fitted concentration of half-maximal effect. The procedure, abridged: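 Luminescent readout of luciferin produced by CYP3A4 (20 nM) dealkylation of Luciferin-PPXE, 25 uM (its KM). NADPH-driven reaction ran 60 min at RT after 10 min compound preincubation; data scaled to 57 uM ketoconazole as 100% inhibition.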
Cytochrome P450 3A4 (Homo sapiens), sequence (P08684 whole entry, looked up): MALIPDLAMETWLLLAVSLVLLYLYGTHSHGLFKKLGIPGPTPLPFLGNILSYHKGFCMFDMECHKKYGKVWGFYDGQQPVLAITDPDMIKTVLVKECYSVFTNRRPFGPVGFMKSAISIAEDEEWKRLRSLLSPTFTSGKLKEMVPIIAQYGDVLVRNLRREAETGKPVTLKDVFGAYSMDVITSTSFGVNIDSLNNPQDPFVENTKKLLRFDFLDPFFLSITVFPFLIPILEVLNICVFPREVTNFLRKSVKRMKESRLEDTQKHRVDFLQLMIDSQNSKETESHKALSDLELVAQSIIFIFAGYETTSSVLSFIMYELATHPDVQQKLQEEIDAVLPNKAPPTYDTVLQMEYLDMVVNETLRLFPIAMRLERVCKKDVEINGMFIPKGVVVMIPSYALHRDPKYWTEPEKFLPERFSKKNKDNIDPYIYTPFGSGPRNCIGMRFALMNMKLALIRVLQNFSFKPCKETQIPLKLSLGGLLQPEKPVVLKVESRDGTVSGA
On the technique in general: Quantitative high-throughput screening tests each substance at several concentrations.

Assay [2] shares this target. Description: qHTS Assay for Activators of Cytochrome P450 3A4 (AID 885). Note: nearly all actives have a fitted effect of over 65% in size. A digest of the protocol:
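Activators are scored by enhanced luminescence from CYP3A4 conversion of luciferin-PPXE (25uM, equal to KM) to luciferin, after 60 min at RT with an NADPH-regenerating system.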

A short description of assay [3]: Confirmation and Secondary Assay for Modulators of Hemoglobin Beta Chain Splicing at IVS2 654 locus (AID 910).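 Note: HeLa cells stably carrying EGFP split by mutant beta-globin IVS2-654 intron; % of control where 0% means no effect.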 A digest of the protocol:
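HeLa cells stably expressing EGFP interrupted by β-globin IVS2-654 intron, seeded overnight in Opti-MEM/2% FCS, then treated 2 days at 37 °C. Restored splicing read as total peak GFP intensity per well by laser scanning cytometry (488 nm excitation, 500–520 nm emission); 500 nM antisense PNA as control.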

A short description of assay [4]: Confirmation and Secondary Assay for Modulators of Hemoglobin Beta Chain Splicing at IVS2 705 locus (AID 930).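 Note: HeLa cells stably expressing the EGFP-705 splicing reporter; GFP fluorescence per well restored by corrected splicing of the IVS2-705 intron in EGFP; % of control where 0% means no effect.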 A digest of the protocol: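 Secondary splice-site specificity test uses HeLa expressing CMV-driven EGFP interrupted by IVS2-705; cells were treated 2 days at 37C with 500 nM antisense PNA as positive control.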
Assay [5] can be described thus: qHTS Assay for Lipid Storage Modulators (AID 1519; calls by dose curve). Particulars: Drosophila S3 cells, BODIPY lipid droplet/cell ratio, laser cytometry, cells loaded with oleic acid; for activity change, negative = inhibition: at 57.5 µM (top of the series). A digest of the protocol:
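Cells seeded at 5,000 per well were treated with compounds over a concentration series and loaded with oleic acid (400 uM, as added). Lipid droplet fluorescence (488 nm excitation, 500-530 nm channel) was read by laser-scanning cytometry and normalized to 20 uM Triacsin C.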

For assay [6], the target named is Rap guanine nucleotide exchange factor 3 (Homo sapiens) (UniProt O95398). Description: Confirmatory qHTS for antagonist of cAMP-regulated guanine nucleotide exchange factor 3 (EPAC1) (AID 1645880).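 Note: plate controls were DMSO only for no effect and full effect of the ATA control for full effect; nearly all actives have a fitted effect of over 55% in size.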 A digest of the protocol:
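Released BODIPY-GDP fluoresces less than Rap1-bound BODIPY-GDP; the signal is followed at 480/540 nm at 5-min intervals over 30 min, after 5 min at room temperature. Reactions contain 100 nM EPAC1, 250 nM RAP1B-BODIPY-GDP and 50 uM GDP; results are normalized to ATA and DMSO.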

Assay [7] shares this target. Kind of assay: Confirmatory qHTS for agonist of cAMP-regulated guanine nucleotide exchange factor 3 (EPAC1) (AID 1645881).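 Note: EPAC1 catalysed release of BODIPY-GDP from Rap1B seen as fluorescence loss; 100% = effect of cAMP agonist control; nearly all actives have a fitted effect of over 75% in size.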
The target in assay [8] is Rap guanine nucleotide exchange factor 4 (Homo sapiens) (UniProt Q8WZA2). Kind of assay: Confirmatory qHTS for agonist of cAMP-regulated guanine nucleotide exchange factor 4 (EPAC2) (AID 1645884).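 Note: nucleotide exchange releases bodipy-GDP from Rap1 and this lowers its fluorescence; % is set by controls: 0 for no effect and ±100 for the full control effect; nearly all actives have a fitted effect of over 65% in size.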
Rap guanine nucleotide exchange factor 4 (Homo sapiens), sequence (Q8WZA2 whole entry, looked up): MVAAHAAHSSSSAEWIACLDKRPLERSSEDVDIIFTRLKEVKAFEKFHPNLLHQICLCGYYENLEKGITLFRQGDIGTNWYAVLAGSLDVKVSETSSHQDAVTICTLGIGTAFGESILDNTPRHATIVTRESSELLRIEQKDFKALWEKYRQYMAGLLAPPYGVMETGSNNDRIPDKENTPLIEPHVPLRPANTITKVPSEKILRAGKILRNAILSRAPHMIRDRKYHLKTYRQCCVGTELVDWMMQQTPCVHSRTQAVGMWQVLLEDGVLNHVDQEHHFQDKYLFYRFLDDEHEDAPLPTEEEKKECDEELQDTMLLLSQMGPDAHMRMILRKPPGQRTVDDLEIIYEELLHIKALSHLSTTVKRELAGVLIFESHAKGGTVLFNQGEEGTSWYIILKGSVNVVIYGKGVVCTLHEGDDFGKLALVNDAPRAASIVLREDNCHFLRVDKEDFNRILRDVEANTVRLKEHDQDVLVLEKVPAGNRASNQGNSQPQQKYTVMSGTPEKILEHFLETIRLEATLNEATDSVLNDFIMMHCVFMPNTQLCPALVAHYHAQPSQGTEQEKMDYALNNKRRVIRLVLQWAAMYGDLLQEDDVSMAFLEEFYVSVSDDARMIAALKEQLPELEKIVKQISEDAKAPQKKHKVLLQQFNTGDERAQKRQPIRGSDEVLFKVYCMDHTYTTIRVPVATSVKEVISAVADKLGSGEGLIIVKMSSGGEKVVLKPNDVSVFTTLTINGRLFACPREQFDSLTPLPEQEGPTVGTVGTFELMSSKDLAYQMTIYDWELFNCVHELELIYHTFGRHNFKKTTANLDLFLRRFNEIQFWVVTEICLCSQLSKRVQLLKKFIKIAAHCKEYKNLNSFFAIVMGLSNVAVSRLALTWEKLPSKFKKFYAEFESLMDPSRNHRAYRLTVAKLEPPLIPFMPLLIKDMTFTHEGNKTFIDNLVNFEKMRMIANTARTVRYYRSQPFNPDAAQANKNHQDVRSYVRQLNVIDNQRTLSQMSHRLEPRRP
For assay [9] the target is unchanged. Kind of assay: Confirmatory qHTS for antagonist of cAMP-regulated guanine nucleotide exchange factor 4 (EPAC2) (AID 1645885). Note: nearly all actives have a fitted effect of over 25% in size. Note: potency is the fitted concentration of half-maximal effect.
The target in assay [10] is Lysosomal acid glucosylceramidase (Homo sapiens) (UniProt P04062). Kind of assay: Glucocerebrosidase-p2 (AID 348; in the data active = potency below about 10 µM; note: potency is the fitted concentration of half-maximal effect). The note with it: purified GBA, blue fluorogenic substrate, 40 min. A digest of the protocol: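 Normal human glucocerebrosidase (0.2 nM) with blue fluorogenic substrate (80 uM final) in citrate/phosphate pH 5.9 with 10mM sodium taurocholate, 0.01% tween-20; 40 min RT, NaOH/glycine stop; fluorescence Ex 365/Em 440; AC50 from a titration from 0.6 nM upwards.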
Lysosomal acid glucosylceramidase (Homo sapiens), sequence (P04062 whole entry, looked up): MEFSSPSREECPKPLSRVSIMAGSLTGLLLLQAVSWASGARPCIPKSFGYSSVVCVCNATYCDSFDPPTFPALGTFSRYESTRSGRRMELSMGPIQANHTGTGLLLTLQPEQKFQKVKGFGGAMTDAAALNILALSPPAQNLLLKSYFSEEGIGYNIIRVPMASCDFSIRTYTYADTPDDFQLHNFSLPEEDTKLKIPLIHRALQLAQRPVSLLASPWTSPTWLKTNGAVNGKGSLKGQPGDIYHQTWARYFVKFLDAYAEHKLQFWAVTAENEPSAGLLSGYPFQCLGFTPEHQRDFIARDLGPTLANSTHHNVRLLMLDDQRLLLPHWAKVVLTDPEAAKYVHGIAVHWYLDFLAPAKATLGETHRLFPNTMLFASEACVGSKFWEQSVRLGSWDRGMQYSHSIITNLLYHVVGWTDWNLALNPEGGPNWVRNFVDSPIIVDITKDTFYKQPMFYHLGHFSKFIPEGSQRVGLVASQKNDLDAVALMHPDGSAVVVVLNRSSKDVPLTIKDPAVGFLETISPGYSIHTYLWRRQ

The nature of assay [11]: AP1 Signaling Pathway (AID 357; active = well fitted curve in either direction with a large enough effect, not every such curve was filed as active;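 note: ME-180 reporter cells stimulated with EGF at its EC50 level; % is set by controls: 0 for no effect and ±100 for the full control effect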). The note with it: ME-180 AP-1-bla reporter, EGF-induced, beta-lactamase ratio, 5 h; at 7.69 µM (top of the series) unless noted. The procedure, abridged:
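A ratiometric CCF4 readout (405 nm excitation; 460 and 530 nm emission) quantified AP-1-driven beta-lactamase in ME-180 cells after 5 h with compound and EC50 EGF; AC50 values were derived for activators and inhibitors.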

Assay [12] can be described thus: NFAT Signaling Pathway (AID 444; active = well fitted curve in either direction with a large enough effect, not every such curve was filed as active;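 note: carbachol stimulus at about its EC50 of 1 µM final; % is set by controls: 0 for no effect and ±100 for the full control effect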). Particulars: Jurkat NFAT-bla M1, carbachol, beta-lactamase ratio, 5 h; at 7.69 µM (top of the series) unless noted. A digest of the protocol: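 Jurkat cells with NFAT-driven β-lactamase reporter and co-expressed M1 receptor, stimulated with carbachol (final 1 uM, ~EC50), compound titration, 5 h at 37 °C. CCF4 loaded 1 h at RT; 460/530 nm ratio gave %activity and AC50.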

Assay [13] can be described thus: Stat Signaling Pathway (AID 446; active = well fitted curve in either direction with a large enough effect, not every such curve was filed as active;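 note: ME-180 cervical cancer cells given 40 pM IL-6 alongside compound; SIE-controlled beta-lactamase reporter measured as 460/530 nm FRET emission ratio; % is set by controls: 0 for no effect and ±100 for the full control effect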). Particulars: ME-180 (cervical carcinoma) SIE beta-lactamase reporter, IL-6 stimulated, 5 h; at 7.69 µM (top of the series) unless noted. The procedure, abridged: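 Emission at 460 and 530 nm (excitation 405 nm) reports SIE-controlled beta-lactamase in ME-180 cells. Cells received compound with 40 pM IL-6 for 5 hrs at 37 C; data scaled between 300 pM IL-6 and 125 nM JAK-inhibitor controls.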

Assay [14] has as its target Glucocorticoid receptor (Homo sapiens) (UniProt P04150). Description: GR-GFP Redistribution (AID 450;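 active = compounds whose dose series gives a full or clear partial fitted curve of increased nuclear translocation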; note: potency is the fitted concentration of half-maximal effect). The note with it: U2OS GR-GFP nuclear translocation, laser cytometry, 2 h.
For assay [15] the target is unchanged. Kind of assay: GR-EFC Redistribution (AID 451; calls by dose curve; note: potency is the fitted concentration of half-maximal effect). Particulars: CHO-K1 GR-EFC translocation, beta-gal luminescence, 2 h. A digest of the protocol: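 CHO-K1 cells expressing nuclear EA and GR-ED fragments of b-gal; compounds titrated up to 46 uM final, 2 h at 37 C. GR nuclear translocation read as complemented b-gal luminescence after 1 h RT detection.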
In assay [16] the target is Mitogen-activated protein kinase 10 (Mus musculus) (UniProt Q61831). Description: JNK3 AlphaScreen Assay (AID 530; active = well fitted curve in either direction with a large enough effect, not every such curve was filed as active;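 note: kinase came from lysate of stimulated human HepG2 cells; signal reports phosphorylation of biotinylated GST-cJun 1-79 at Ser73 with 10 µM ATP; % is set by controls: 0 for no effect and ±100 for the full control effect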). A digest of the protocol:
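HepG2 lysate (IL-1b/TNFa pre-activated) + biotin-GST-cJun 1-79 + anti-pSer73 cJun; cpd titration, 15 min RT; ATP 10 uM start; Tris pH 7.6, MgCl2, DTT, vanadate; beads in EDTA buffer; AlphaScreen.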
A general note: Alpha assays give light when donor and acceptor beads are brought close together.

The target in assay [17] is Dual specificity protein kinase CLK4 (Homo sapiens) (UniProt Q9HAZ1). Description: qHTS Assay for Inhibitors of CDC-like Kinase 4 (Kinase-Glo Assay) (AID 1770). Note: potency is the fitted concentration of half-maximal effect; nearly all actives have a fitted effect of over 65% in size. The procedure, abridged:
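25 nM Clk4 with 100 uM RS repeat peptide and 1 uM ATP (final) in Tris pH7.5, 10 mM MgCl2, 4.5 h at room temperature. Remaining ATP measured by Kinase-Glo luciferase luminescence.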

For assay [18], the target named is Ubiquitin carboxyl-terminal hydrolase 1 (Homo sapiens) (UniProt O94782). Kind of assay: Inhibitors of USP1/UAF1: Pilot qHTS (AID 504865). Note: nearly all actives have a fitted effect of over 35% in size. Note: potency is the fitted concentration of half-maximal effect. A digest of the protocol: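 USP1/UAF1 complex at 1 nM preincubated 15 min at room temperature with compound, then Ub-Rho substrate added at 150 nM final. Fluorescence (480/540 nm) read kinetically in 50 mM HEPES pH 7.8, 0.5 mM EDTA, 1 mM TCEP, 0.1 mg/ml BSA, 0.01% Tween-20.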
Ubiquitin carboxyl-terminal hydrolase 1 (Homo sapiens), sequence (O94782 whole entry, looked up): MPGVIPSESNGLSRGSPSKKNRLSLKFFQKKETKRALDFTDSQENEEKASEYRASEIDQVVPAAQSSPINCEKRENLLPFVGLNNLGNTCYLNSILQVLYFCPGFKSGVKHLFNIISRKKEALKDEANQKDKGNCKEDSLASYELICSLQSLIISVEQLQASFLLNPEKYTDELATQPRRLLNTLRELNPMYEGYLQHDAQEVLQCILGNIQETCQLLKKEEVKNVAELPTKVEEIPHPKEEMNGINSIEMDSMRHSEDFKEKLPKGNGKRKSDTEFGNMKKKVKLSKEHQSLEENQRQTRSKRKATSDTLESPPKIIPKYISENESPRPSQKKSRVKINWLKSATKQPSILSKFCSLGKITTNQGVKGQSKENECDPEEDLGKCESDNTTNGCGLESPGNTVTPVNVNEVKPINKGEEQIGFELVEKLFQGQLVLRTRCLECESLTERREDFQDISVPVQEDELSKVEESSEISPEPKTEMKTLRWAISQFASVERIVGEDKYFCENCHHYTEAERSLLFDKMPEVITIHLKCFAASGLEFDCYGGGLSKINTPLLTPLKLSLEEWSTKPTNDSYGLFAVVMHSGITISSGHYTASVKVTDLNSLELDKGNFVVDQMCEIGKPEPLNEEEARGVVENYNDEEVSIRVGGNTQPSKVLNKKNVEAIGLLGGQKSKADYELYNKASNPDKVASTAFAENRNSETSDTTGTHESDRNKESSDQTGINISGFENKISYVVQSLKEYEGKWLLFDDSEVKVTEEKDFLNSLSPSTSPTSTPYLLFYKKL

The target in assay [19] is Cytochrome P450 1A2 (Homo sapiens) (UniProt P05177). Description: p450-cyp1a2 (AID 410; calls by dose curve;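 note: -100% = full effect of reference inhibitor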). A digest of the protocol:
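20nM CYP1A2, 100uM Luciferin-ME (=Km), 100mM KPO4; cpd 10 min RT; +NADPH regen, 60 min RT; stop/detect 20 min; luminescence. Normalized to furafylline 57 uM = full inhibition.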

The target in assay [20] is 3',5'-cyclic-AMP phosphodiesterase 4B (Homo sapiens) (UniProt Q07343). Kind of assay: qHTS Assay for Inhibitors of PDE-IV (AID 607; active = well fitted activation curve with a large enough effect in the main read-out, with a control signal flat, not every such curve was filed as active; note: % of control where 0% means no effect). The procedure, abridged: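 The readout is membrane depolarisation from a cAMP-sensing CNG channel, detected with a potential dye at ex 535/em 590. Cells were HEK293-derived (endogenous PDE-IV) at 1000 cells/well, titrated up to 22.9 uM final.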

Where [21] appears, read: measured here: cell count channel max response.
The mark [22] stands for this setting: measured here: lipid channel max response.

Results filed as inconclusive are left out. The source made the active and inactive calls. Unless noted, calls come from the whole dose curve; as a rule, active = well fitted curve in the direction sought with a large enough effect; inconclusive = small, poorly fitted or top-dose-only effect, or another doubt; inactive = no such curve, though single readings can be large; an effect the other way counts as inactive or inconclusive. Some results are limits rather than exact numbers.

Rap guanine nucleotide exchange factor 3 (Homo sapiens), sequence (O95398 whole entry, looked up): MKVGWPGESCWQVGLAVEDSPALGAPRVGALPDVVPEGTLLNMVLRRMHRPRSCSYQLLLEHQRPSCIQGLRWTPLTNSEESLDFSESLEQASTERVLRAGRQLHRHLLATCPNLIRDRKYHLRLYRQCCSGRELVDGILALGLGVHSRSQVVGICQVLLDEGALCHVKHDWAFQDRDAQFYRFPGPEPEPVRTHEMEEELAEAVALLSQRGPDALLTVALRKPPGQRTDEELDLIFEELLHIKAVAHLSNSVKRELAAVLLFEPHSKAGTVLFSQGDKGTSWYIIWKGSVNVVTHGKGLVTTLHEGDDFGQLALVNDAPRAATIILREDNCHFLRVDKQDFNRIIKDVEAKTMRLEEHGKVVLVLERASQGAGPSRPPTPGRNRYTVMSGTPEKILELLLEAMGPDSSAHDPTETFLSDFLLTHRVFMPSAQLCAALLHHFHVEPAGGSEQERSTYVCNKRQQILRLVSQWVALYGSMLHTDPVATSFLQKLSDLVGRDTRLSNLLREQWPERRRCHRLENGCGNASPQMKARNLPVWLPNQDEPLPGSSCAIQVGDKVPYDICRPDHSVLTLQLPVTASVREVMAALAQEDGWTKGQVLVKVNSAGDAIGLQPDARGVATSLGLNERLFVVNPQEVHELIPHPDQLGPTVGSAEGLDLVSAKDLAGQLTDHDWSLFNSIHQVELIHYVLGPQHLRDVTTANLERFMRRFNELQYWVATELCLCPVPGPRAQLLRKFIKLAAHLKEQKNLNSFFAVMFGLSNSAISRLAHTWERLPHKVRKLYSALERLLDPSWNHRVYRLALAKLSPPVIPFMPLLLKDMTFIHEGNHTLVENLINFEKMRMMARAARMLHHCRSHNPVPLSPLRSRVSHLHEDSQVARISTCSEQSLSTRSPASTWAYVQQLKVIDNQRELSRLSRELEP
Glucocorticoid receptor (Homo sapiens), sequence (P04150 whole entry, looked up, the tested form may be a part): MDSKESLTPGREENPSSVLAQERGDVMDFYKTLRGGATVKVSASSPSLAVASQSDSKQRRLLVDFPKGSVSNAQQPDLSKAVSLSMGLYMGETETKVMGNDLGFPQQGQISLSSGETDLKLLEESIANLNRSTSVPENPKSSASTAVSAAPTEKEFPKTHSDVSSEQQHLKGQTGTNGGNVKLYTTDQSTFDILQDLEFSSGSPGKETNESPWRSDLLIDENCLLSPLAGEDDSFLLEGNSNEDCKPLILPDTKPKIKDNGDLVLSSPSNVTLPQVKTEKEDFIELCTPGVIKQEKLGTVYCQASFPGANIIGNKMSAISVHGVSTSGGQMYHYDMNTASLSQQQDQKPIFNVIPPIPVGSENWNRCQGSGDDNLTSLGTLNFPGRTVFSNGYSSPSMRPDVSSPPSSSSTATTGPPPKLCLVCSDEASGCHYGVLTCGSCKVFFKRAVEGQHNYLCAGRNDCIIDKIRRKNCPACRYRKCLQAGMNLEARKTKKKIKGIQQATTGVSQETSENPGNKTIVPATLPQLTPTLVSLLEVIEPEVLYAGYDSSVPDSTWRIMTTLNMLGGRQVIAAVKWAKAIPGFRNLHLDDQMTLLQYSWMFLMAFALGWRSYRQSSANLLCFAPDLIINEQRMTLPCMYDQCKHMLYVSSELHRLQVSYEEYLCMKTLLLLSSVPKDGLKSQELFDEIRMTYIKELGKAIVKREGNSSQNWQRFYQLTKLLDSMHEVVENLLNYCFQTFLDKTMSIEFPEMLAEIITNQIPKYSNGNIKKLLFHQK
Cytochrome P450 1A2 (Homo sapiens), sequence (P05177 whole entry, looked up): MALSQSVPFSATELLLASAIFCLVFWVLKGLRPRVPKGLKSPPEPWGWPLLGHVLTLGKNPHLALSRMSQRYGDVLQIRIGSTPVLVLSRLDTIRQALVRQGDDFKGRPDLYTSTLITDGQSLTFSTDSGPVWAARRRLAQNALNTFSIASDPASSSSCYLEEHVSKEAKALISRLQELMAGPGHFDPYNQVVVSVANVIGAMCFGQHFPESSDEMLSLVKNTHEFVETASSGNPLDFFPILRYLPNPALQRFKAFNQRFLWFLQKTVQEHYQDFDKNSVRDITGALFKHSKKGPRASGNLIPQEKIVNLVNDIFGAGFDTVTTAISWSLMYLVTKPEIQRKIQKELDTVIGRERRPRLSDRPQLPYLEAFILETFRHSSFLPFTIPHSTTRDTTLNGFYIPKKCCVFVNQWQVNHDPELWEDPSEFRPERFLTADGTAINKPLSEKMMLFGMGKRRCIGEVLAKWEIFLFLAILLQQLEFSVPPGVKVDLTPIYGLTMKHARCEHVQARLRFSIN

For `COC(=O)c1c(OC)cc2c(c1C)Oc1c(Cl)c(OC(C)=O)c(Cl)c(C)c1C(=O)O2`, the Potency in [1] is 15.8 µM (active); in [9], 11.1 µM (active). The Potency result in [2], in assay [3], in assay [6], in assay [7] and in assay [8] was “inactive” in each case. Also, the molecule was called inactive in [4]. In addition, in [5], the activity change, negative = inhibition was 5.48% (inactive). The max response in [5] (setting [21]) was 2.97%; in assay [5] (setting [22]), 13%.
For `Cc1ccccc1-c1ccc2ncnc(N(C)Cc3ccco3)c2c1`, the Potency in assay [10] is > 11.4 µM (inactive); in assay [14], > 46 µM (inactive); in assay [15] it was > 46 µM (inactive); in assay [17], 14.1 µM (active); in assay [9], 31.2 µM (active). In addition, the activity change, negative = inhibition in [11] is -8.93% (inactive); in assay [12], -28.4% (inactive); in assay [5] it was 2.17% (inactive). In [13], the activity, negative = inhibition is -13.4% (inactive). The Potency result in assay [16], in assay [18], in assay [7] and in [8] was “inactive” in each case. Further, the max response in assay [5] (setting [21]) is 20.6%; in [5] (setting [22]) it was 23.2%.
For `O=C(c1cccc(F)c1)N1CCC[C@@]2(CCN(C(c3ccccc3)c3ccccc3)C2)C1`, the Potency is > 11.4 µM (inactive) in [10], > 46 µM (inactive) in [15] and 3.98 µM (active) in [1]. The activity change, negative = inhibition is 28.8% (inactive) in assay [11], 0.838% (inactive) in [12] and -11.6% (inactive) in assay [5]. For the same molecule, the Potency entry in [19], in [16], in assay [20], in assay [2], in [6] and in [7] was “inactive” throughout. The Potency entry in [8] and in assay [9] was “inactive” in each case. The activity, negative = inhibition in assay [13] was 12.6% (inactive). In addition, the max response is 5.27% in assay [5] (setting [21]) and -12.6% in [5] (setting [22]).
In the case of `COc1cccc(-c2nc(Nc3ccncc3)c3ccccc3n2)c1`, the Potency in [10] was 2.53 µM (active); in [14], > 46 µM (inactive); in assay [15] it was > 46 µM (inactive); in assay [1], 2.51 µM (active); in assay [18], 39.8 µM (active). For the same molecule, the activity change, negative = inhibition in [11] is -6.31% (inactive); in assay [5] it was -7.83% (inactive). For the same molecule, the activity, negative = inhibition in assay [13] was -15.1% (inactive). Moreover, the Potency entry in assay [16], in [20], in assay [2], in assay [3], in assay [6] and in [9] was “inactive” throughout. The result in assay [4] was inactive. Further, the max response in assay [5] (setting [21]) is -14.4%; in [5] (setting [22]) it was -19.7%.
Regarding `COc1ccc(C(=O)O)c(O)c1OC`, the Potency entry in [1], in assay [3], in assay [18], in assay [6], in assay [7] and in assay [8] was “inactive” each time. The Potency entry in assay [9] was “inactive”. In addition, the molecule was called inactive in assay [4]. Moreover, the activity change, negative = inhibition in assay [5] was 7.29% (inactive). The max response was 8.57% in assay [5] (setting [21]) and 18.5% in assay [5] (setting [22]).
As to `O=C1CC[C@@]23/C=C/C(=O)NCCCCNCCCNC(=O)/C=C/c4ccc(c2c4)OC3C1` (some centres not stated), the Potency entry in [2], in [3], in assay [18], in [6], in assay [7] and in assay [8] was “inactive” each time. Moreover, the Potency entry in [9] was “inactive”. For the same molecule, the molecule was classed as inactive in assay [4]. The activity change, negative = inhibition in assay [5] is 2.57% (inactive). For the same molecule, the max response in assay [5] (setting [21]) was determined as 7.49%; in [5] (setting [22]) it was 1.79%.
